Hit rate of the full screen: of about 1,200 compounds, about 290 (24%) were called active. Not shown: some 3% with an inconclusive outcome.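 Rule for the calls: active = compounds lowering cell viability signal with fitted half-maximal concentration at most ten times their highest tested concentration; inconclusive = flat fit with 30 to 70% signal loss, or poor fit; inactive = the rest.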 Not all results are given here. Results with a measured potency or affinity are listed apart.
experiment: cytotoxicity in HEK293T cells – cell-based, CellTiter-Glo luminescence, cherry-picks, cytotoxicity control for LMP1 NF-kB inhibitor project, dose response (AID 504861); details: HEK293T viability, CellTiter-Glo ATP luminescence, 48 h; series mostly up to 26 µM

| SMILES | outcome |
| --- | --- |
| O=C(O)c1ccc(N/N=C/c2cc3cc4c(cc3nc2Cl)OCCO4)cc1 | inactive |
| O=C(Cc1cccc2ccccc12)Nc1ccc(-c2cc3ccccc3oc2=O)cc1 | inactive |
| NC(=O)N/N=C/c1ccc(N2CCOCC2)s1 | inactive |
| CC1(C)CC(NS(=O)(=O)c2ccc(F)cc2)CC(C)(C)N1 | inactive |
| O=[N+]([O-])c1ccc(N2CCN(Cc3cccc([N+](=O)[O-])c3)CC2)cc1 | inactive |
| O=c1[nH]c(=O)n([C@H]2C[C@H](O)[C@@H](CO)O2)cc1F | inactive |
| c1ccc(-c2nnc(-c3ccccn3)s2)nc1 | inactive |
| Cc1c(NC(=O)c2cccc(NC(=O)COc3ccccc3C#N)c2)c(=O)n(-c2ccccc2)n1C | inactive |
| Cc1ccc(C(=O)Nc2cccc(C(=O)O)c2)cc1S(=O)(=O)N1CCCCC1 | inactive |
| Cc1nc(Nc2nc3ccccc3o2)nc2c1CCC2 | inactive |
| COc1ccc(C=NNc2nc3ccccc3s2)cc1 | inactive |
| Cc1cccc(C)c1Nc1nc2ccccc2o1 | inactive |
| CC1CCCN(C(=O)COC(=O)c2n[nH]c3ccccc23)C1 (stereo not drawn) | inactive |
| COc1c(S(=O)(=O)N2CCN(c3ccc(F)cc3)CC2)ccc(Cl)c1Cl | inactive |
| CC(=O)c1ccc(-c2nc3c4ccccc4ccn3c2C(C)=O)o1 | inactive |
| Cc1nn(-c2ccccc2)c(Cl)c1C1C(C#N)=C(N)Oc2n[nH]c(C)c21 (stereo not drawn) | inactive |
| CCCCN(c1ccccc1)c1ncnc(N)c1[N+](=O)[O-] | inactive |
| CN1CCN(CCOc2ccc(Cc3ccccc3)cc2)CC1 | inactive |
| OC(CCCN1CCCCC1)(c1ccccc1)c1ccccc1 | inactive |
| COc1ccc(/C=C/C(=O)OCC(=O)NCc2ccco2)cc1OC | inactive |
| NNC(=O)c1cccc(COc2ccc3c(c2)CCC3)c1 | inactive |
| O=c1c([N+](=O)[O-])cn(Cc2ccccc2)c(=O)n1Cc1ccccc1 | inactive |
| O=C1CSC(=S)N1Cc1ccccc1 | inactive |
| CCOC(=O)C1=C(O)/C(=C/c2ccc(CNC(=O)C(=O)Nc3ccc(C)cc3)o2)N=C1C | inactive |
| O=C1CN(C(=O)c2ccc(F)c(S(=O)(=O)N3CCOCC3)c2)c2ccccc2N1 | inactive |

| SMILES | outcome |
| --- | --- |
| COC(=O)[C@H](C)[C@H]1C[C@]1(C)[C@H](NC(=O)OCc1ccccc1)c1ccccc1 | inactive |
| Clc1ccccc1C1=Nn2c(nnc2-c2ccncc2)SC1 | inactive |
| Cc1cc(N/N=C\c2ccc(Br)cc2)nc(-n2nc(C)cc2C)n1 | inactive |
| COc1ccc(S(=O)(=O)N2CCN(C(=S)NCC3CCCO3)CC2)cc1OC (stereo not drawn) | inactive |
| Oc1c(N=NC(=S)Nc2ccccc2F)c2ccccc2n1Cc1ccccc1Cl | inactive |
| COc1ccc(C2=NN(C(=O)CSC3=NN4CCCC(=O)N=C4S3)C(c3cccc(OC)c3OC)C2)cc1 (stereo not drawn) | inactive |
| O=C(NC1=NCCS1)c1cc2ccccc2o1 | inactive |
| O=C(O)[C@@H]1[C@H]2C[C@H]3c4[nH]c5ccccc5c4CCN3C[C@@H]2CC[C@@H]1O | inactive |
| Cc1ccnc(NC(=O)c2ccc(C(=O)c3ccccc3)cc2)c1 | inactive |
| Cc1ccnc(NC(=O)c2ccc(OCC3CCCO3)cc2)c1 (stereo not drawn) | inactive |
| COc1ccc(C(c2c(C)n(C)n(-c3ccccc3)c2=O)c2c(C)n(C)n(-c3ccccc3)c2=O)c(OC)c1OC | inactive |
| CCCNC(=O)N1CCN(S(=O)(=O)c2ccc(C)c(C)c2)CC1 | inactive |
| O=C(CCC(=O)NNC(=O)Nc1cccc(Cl)c1)NCc1ccccc1 | inactive |
| Cc1cc(NCCCn2ccnc2)n2ncc(-c3ccccc3)c2n1 | inactive |
| O=C(Nc1cnc2ccccn2c1=O)c1ccc(Cl)cc1Cl | inactive |
| O=C1c2cccc3c(O)ccc(c23)C(=O)N1c1ccc(Cl)cc1 | inactive |
| CC(=O)c1ccc(-n2nnnc2SCC(=O)N2CCc3ccccc3C2)cc1 | inactive |
| COc1cc(N)c(Cl)cc1C(=O)NC1CCN(Cc2ccccc2)CC1 | inactive |
| CCOc1ccc(NC(=O)c2cnsn2)cc1 | inactive |
| COc1ccc(-n2c(C)c(C(C)=O)c3cc(O)ccc32)cc1 | inactive |
| Clc1ccc(-n2nnnc2Sc2ncnc3sccc23)cc1 | inactive |
| COc1cc2nc(NC(=O)c3ccco3)sc(=O)c2cc1OC | inactive |
| O=C(Nc1ccc(Cl)cc1)c1ccco1 | inactive |
| COc1cccc(/C=C2\SC(=S)N(CCC(=O)NCCc3ccc(O)cc3)C2=O)c1 | inactive |
| COc1ccc(NC(=O)Cn2nnc(C(=O)NCc3ccccc3)c2N)c(OC)c1 | inactive |

| SMILES | outcome |
| --- | --- |
| CNC(=O)C1=NCCCc2cc(OC)c(OC)cc21 | inactive |
| CCc1ccc(/C=C2\SC(=S)N(CCCC(=O)Nc3ccccn3)C2=O)cc1 | inactive |
| COc1ccc(OC)c2[nH]c(=O)c(CCNC(=O)c3ccc(S(=O)(=O)N(C)C)cc3)cc12 | inactive |
| O=C(NOCc1ccccc1)c1ccc(Cl)cc1Cl | inactive |
| CCOC(=O)c1nc(NCc2ccccc2F)c2ccccc2n1 | inactive |
| C/C(=N\NS(=O)(=O)c1ccc([N+](=O)[O-])cc1)c1cccs1 | inactive |
| CC1Cc2ccccc2N1c1ncnc(N)c1[N+](=O)[O-] (stereo not drawn) | inactive |
| O=C(/C=C/Nc1ccc(F)cc1Br)c1ccccc1 | inactive |
| COc1ccc(C(=O)Nc2nnc(SCC(=O)NC3CC3)s2)cc1 | inactive |
| O=C(COc1ccc2ccccc2c1)NCCNC(=O)COc1ccc2ccccc2c1 | inactive |
| Cc1ccc(C(=O)CSc2nnnn2C(C)C)c(C)c1 | inactive |
| O=C(Nc1nnc(-c2cccs2)o1)c1cccc(C(F)(F)F)c1 | inactive |
| COc1ccc(C(=O)Nc2cccc(C(=O)N/N=C/c3ccc(OC)cc3OC)c2)cc1 | inactive |
| COc1ccc(OCc2cccc(C(=O)Nn3cc([N+](=O)[O-])cn3)c2)cc1 | inactive |
| Cc1ccc(C(=O)N2CCN(c3ccc(NC(=O)CSc4ccc(Cl)cc4)cc3)CC2)cc1 | inactive |
| Cc1nnc(SCc2cnc(-c3ccc(C(C)C)cc3)s2)n1C | inactive |
| Cc1cc(NC(=O)CSc2ccnc(=O)[nH]2)no1 | inactive |
| O=C1OCCC1Sc1nnc(-c2ccc(Cl)cc2Cl)o1 (stereo not drawn) | inactive |
| O=c1[nH]c(Nc2nc3ccccc3o2)nc2c1CCCC2 | inactive |
| O=C(Nc1ccc(CN2CCOCC2)cc1)c1cc2ccccn2n1 | inactive |
| O=C(CC(c1ccc(F)cc1)c1ccco1)N1CCOCC1 (stereo not drawn) | inactive |
| Clc1ccc(-c2ccnc(Oc3ccc4ccccc4c3)n2)cc1 | inactive |
| CC(C)(C)c1cc(C(=O)NNC(=O)Nc2cccc(Cl)c2)n(Cc2ccccc2)n1 | inactive |
